According to PubChem BioAssay (Tox21):
Values joined by “and” are separate entries in the source; they are usually repeats but may differ in a detail not shown here. Equal values may be shown once. Active and inactive are the calls of the source. Where a call stands in place of a potency, no number is given. Unless noted, calls come from the whole dose curve; as a rule, active = well fitted curve in the direction sought with a large enough effect in the repeat runs; inconclusive = weak or mixed curves; inactive = no such curve, though single readings can be large; an effect the other way counts as inactive or inconclusive.

Columns and labels:
[1] = qHTS assay to identify small molecule antagonists of the thyroid receptor (TR) signaling pathway - cell viability counter screen (AID 743064); note: nearly all actives have a fitted effect of over 50% in size; note: potency is the fitted concentration of half-maximal effect
How it was run: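 CellTiter-Fluor readout, 30 min at 37 °C/5% CO2, following 23.5 h incubation of GH3.TRE-Luc cells with test compound and 1 nM T3 (final).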

[2] = qHTS assay to identify small molecule antagonists of the thyroid receptor (TR) signaling pathway (AID 743065); note: nearly all actives have a fitted effect of over 55% in size; note: potency is the fitted concentration of half-maximal effect
How it was run: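 GH3.TRE-Luc rat pituitary cells (two TREs driving luciferase) were dosed with compound, then stimulated with 1 nM T3 (final) for 23.5 h at 37 C. ONE-Glo luminescence was the read-out, with CellTiter-Fluor fluorescence as the cytotoxicity counter-screen.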

[3] = tested on: thyroid hormone receptor (rat, GH3 cells); test: qHTS assay to identify small molecule agonists of the thyroid receptor (TR) signaling pathway (AID 743066; calls by dose curve)
[4] = qHTS assay to identify small molecule antagonists of the estrogen receptor alpha (ER-alpha) signaling pathway - cell viability counter screen (AID 743074; calls by dose curve;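 note: HEK293 cells carrying ER-alpha-UAS-bla reporter stimulated with 17beta-estradiol; nearly all actives have a fitted effect of over 45% in size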; note: potency is the fitted concentration of half-maximal effect)
[5] = qHTS assay to identify small molecule antagonists of the estrogen receptor alpha (ER-alpha) signaling pathway using the BG1 cell line - cell viability counter screen (AID 743081);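 note: compound given together with 17beta-estradiol as the ER stimulus; nearly all actives have a fitted effect of over 45% in size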; note: potency is the fitted concentration of half-maximal effect
Aromatase (Homo sapiens) = Aromatase (Homo sapiens) (UniProt P11511); test: qHTS assay to identify aromatase inhibitors (AID 743083); note: nearly all actives have a fitted effect of over 55% in size; note: potency is the fitted concentration of half-maximal effect
[6] = biological target: Estrogen receptor (Homo sapiens) (UniProt P03372); test: qHTS assay to identify small molecule agonists of the estrogen receptor alpha (ER-alpha) signaling pathway (AID 743075; calls by dose curve;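 note: HEK293 GripTite cells with ER-alpha and UAS-driven beta-lactamase reporter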; note: potency is the fitted concentration of half-maximal effect)
[7] = biological target: Estrogen receptor (Homo sapiens) (UniProt P03372); test: qHTS assay to identify small molecule agonists of the estrogen receptor alpha (ER-alpha) signaling pathway using the BG1 cell line (AID 743079); note: nearly all actives have a fitted effect of over 20% in size; note: potency is the fitted concentration of half-maximal effect
[8] = qHTS assay to identify small molecule antagonists of the estrogen receptor alpha (ER-alpha) signaling pathway using the BG1 cell line (AID 743080; calls by dose curve;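 note: BG1 cells stimulated with 17beta-estradiol alongside compound; nearly all actives have a fitted effect of over 25% in size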; note: potency is the fitted concentration of half-maximal effect)
How it was run: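 Seeding, 24 h rest, compound transfer from DMSO, 17beta-estradiol addition, 21.5 h incubation, CellTiter-Fluor (30 min, 37 C), then ONE-Glo (30 min, room temperature): this sequence was run on BG1-Luc-4E2 reporter cells.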

[9] = biological target: Estrogen receptor (Homo sapiens) (UniProt P03372); test: qHTS assay to identify small molecule antagonists of the estrogen receptor alpha (ER-alpha) signaling pathway (AID 743069; active = well fitted curve in the direction sought with a large enough effect in the signal ratio in the repeat runs, not every such curve was filed as active; inconclusive = weak or mixed curves, or effect the other way; inactive = no such curve, though single readings can be large or run the other way; the % refers to the signal ratio; note: potency is the fitted concentration of half-maximal effect)
How it was run: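 Reporter cells (ER-alpha-bla, HEK293 background) are conditioned overnight in stripped-serum medium (2% charcoal-stripped FBS). Compound and 17beta-estradiol exposure runs 18 hr at 37C, 5% CO2.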

Chain of Aromatase (Homo sapiens) (P11511 whole entry, looked up): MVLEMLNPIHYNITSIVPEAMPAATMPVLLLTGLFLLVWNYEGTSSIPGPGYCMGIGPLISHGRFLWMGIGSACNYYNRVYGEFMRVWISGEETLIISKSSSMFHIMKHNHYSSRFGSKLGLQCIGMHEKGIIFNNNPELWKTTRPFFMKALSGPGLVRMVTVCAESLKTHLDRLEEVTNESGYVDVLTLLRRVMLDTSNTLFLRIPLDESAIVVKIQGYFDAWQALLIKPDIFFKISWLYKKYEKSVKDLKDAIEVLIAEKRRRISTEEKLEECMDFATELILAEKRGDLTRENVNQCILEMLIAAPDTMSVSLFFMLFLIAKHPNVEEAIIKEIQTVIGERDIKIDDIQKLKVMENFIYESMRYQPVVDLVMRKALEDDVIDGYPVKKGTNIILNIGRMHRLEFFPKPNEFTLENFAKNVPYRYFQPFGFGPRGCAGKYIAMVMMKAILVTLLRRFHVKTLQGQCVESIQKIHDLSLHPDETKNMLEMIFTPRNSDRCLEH
Chain of Estrogen receptor (Homo sapiens) (P03372 whole entry, looked up): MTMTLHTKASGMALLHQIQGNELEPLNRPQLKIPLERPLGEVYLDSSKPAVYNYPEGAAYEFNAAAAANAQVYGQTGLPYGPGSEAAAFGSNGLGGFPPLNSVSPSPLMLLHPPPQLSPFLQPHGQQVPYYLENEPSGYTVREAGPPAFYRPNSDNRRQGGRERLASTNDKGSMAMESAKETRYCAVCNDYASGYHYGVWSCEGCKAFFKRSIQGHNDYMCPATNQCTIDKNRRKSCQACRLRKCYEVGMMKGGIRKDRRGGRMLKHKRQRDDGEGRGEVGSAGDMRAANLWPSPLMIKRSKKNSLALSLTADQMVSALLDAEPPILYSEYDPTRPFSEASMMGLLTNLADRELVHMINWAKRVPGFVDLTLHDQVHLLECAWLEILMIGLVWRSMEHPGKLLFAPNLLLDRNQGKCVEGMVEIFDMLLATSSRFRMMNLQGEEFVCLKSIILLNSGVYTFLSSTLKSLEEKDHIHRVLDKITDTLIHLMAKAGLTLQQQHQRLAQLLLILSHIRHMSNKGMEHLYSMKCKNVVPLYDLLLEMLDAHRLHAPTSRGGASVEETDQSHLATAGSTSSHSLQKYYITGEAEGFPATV

Row | Compound | Potency [1] | Potency [2] | outcome [3] | Potency [4] | Potency [5] | Potency (Aromatase (Homo sapiens)) | Potency [6] | Potency [7] | Potency [8] | Potency [9]
1 | O=[N+]([O-])c1ccc(F)c(Cl)c1 | inactive | inactive | inactive | inactive | inactive | inactive | – | – | – | –
2 | CC1(C)[C@@H](O)CC[C@]2(C)[C@H]3C(=O)C=C4[C@@H]5C[C@@](C)(C(=O)O)CC[C@]5(C)CC[C@@]4(C)[C@]3(C)CC[C@@H]12 | 29.8 µM (active) and 24.1 µM (active) | 29.8 µM (active) and 26.6 µM (active) and 27 µM (active) | inactive | inactive | inactive | inactive | inactive | inactive | inactive | –
3 | CCC(CC)(CC(=O)Nc1cccc(/C=C/c2nc(C3CCC3)cs2)c1)C(=O)O | inactive | inactive | inactive | inactive | inactive | inactive | inactive | inactive | inactive | –
4 | COc1c(C)c2c(c(O)c1C/C=C(\C)CCC(=O)OCCN1CCOCC1)C(=O)OC2 | 1.68 µM (active) | 0.944 µM (active) | inactive | inactive | inactive | inactive | – | 13.3 µM (active) | – | 3.38 µM [inconclusive] (active)
5 | O=c1[nH]c2ccccc2n1CCCN1CCN(C(c2ccccc2)c2ccccc2)CC1 | 23.7 µM (active) | 23.7 µM (active) | inactive | inactive | – | inactive | – | – | – | –
6 | CN(C)c1ccc(C(=C2C=CC(=[N+](C)C)C=C2)c2ccc(N(C)C)cc2)cc1 | 1.88 µM (active) and 859 nM (active) and 8.63 µM (active) | 1.33 µM (active) and 431 nM (active) and 545 nM (active) | – | 10.7 µM (active) and 8.67 µM (active) and 24.5 µM (active) | 13.3 µM (active) and 12.1 µM (active) and 24.3 µM (active) | 2.98 µM (active) and 608 nM (active) and 864 nM (active) | 3.07 µM [inconclusive] (active) | – | 2.42 µM (active) and 3.86 µM (active) | 34.7 µM [cytotoxic] (active)
7 | COc1ccc(NC(=O)CC(C)=O)cc1 | inactive | inactive | inactive | inactive | inactive | inactive | – | – | – | –
8 | COc1ccc(-c2coc3cc(O)ccc3c2=O)cc1 | inactive | inactive | inactive | inactive | inactive | inactive | 7.76 µM [inconclusive] (active) | 1.54 µM (active) | – | –
9 | COc1cccc(OC)c1C(=O)O | inactive | inactive | inactive | inactive | inactive | – | – | – | – | –
10 | CCN(CC)C(=O)c1cc(S(=O)(=O)Cc2ccccc2)c(N2CCC(c3ccccc3)CC2)cc1N(CC)CCN(C)C | 3.35 µM (active) and 4.28 µM (active) | 4.22 µM (active) and 4.8 µM (active) | inactive | – | – | – | inactive | inactive | inactive | inactive
11 | O=C1NC(=O)[C@@H]2CC=CC[C@H]12 | inactive | inactive | inactive | inactive | inactive | – | – | – | – | –
12 | Cc1cc(-c2ccc(N=Nc3cc(S(=O)(=O)O)c4ccccc4c3N)c(C)c2)ccc1N=Nc1cc(S(=O)(=O)O)c2ccccc2c1N | 61.4 µM (active) | 27.4 µM (active) | inactive | – | 30.8 µM (active) | – | – | – | – | –
13 | S=c1nccc[nH]1 | inactive | inactive | inactive | inactive | inactive | inactive | – | 30.7 µM (active) | inactive | inactive
14 | C=CC(=O)OCCOC(=O)C=C | 61.1 µM (active) | 38.6 µM (active) | inactive | inactive | inactive | – | 17.4 µM [inconclusive] (active) | 1.72 µM (active) | – | –
15 | CCCCCCCCCCCCCC[N+](C)(C)C | 4.22 µM (active) and 11.8 µM (active) and 8.63 µM (active) | 2.98 µM (active) and 5.91 µM (active) and 5.44 µM (active) | inactive | 23.9 µM (active) and 37.6 µM (active) | inactive | 10.6 µM (active) and 23.5 µM (active) and 15.3 µM (active) | inactive | – | – | –
16 | CCc1oc2ccccc2c1C(=O)c1cc(I)c(O)c(I)c1 | 29.8 µM (active) | 21.1 µM (active) | inactive | – | inactive | – | inactive | – | – | –
17 | Cc1cccc2cccnc12 | inactive | inactive | inactive | inactive | inactive | inactive | – | – | – | –
18 | Sc1nc2ccccc2s1 | inactive | inactive | inactive | inactive | inactive | – | – | – | – | –
19 | COc1cc2nc(N3CCN(C(=O)c4ccco4)CC3)nc(N)c2cc1OC | 8.41 µM (active) | 8.41 µM (active) | – | inactive | inactive | – | inactive | inactive | inactive | –
20 | c1ccc(C(O[C@@H]2CCCN(CCc3ccc4c(c3)OCO4)C2)c2ccccc2)cc1 | 24.3 µM (active) | 30.6 µM (active) | – | – | inactive | – | inactive | – | – | inactive
21 | CCC(CC)C(C)CCOC(C)=O (stereo not given) | inactive | inactive | inactive | inactive | inactive | inactive | – | – | – | –
22 | CCCCOC(=O)CC | inactive | inactive | inactive | inactive | inactive | inactive | – | – | – | –
23 | C=CCn1c(=O)n(CC=C)c(=O)n(CC=C)c1=O | inactive | inactive | inactive | inactive | inactive | inactive | – | – | – | –
24 | CCCC(=O)OC(C)(C)Cc1ccccc1 | inactive | inactive | inactive | inactive | inactive | inactive | – | – | – | –
25 | CC(C)(C)c1csc(-c2cc3cc(OCc4ccccc4CC(=O)O)ccc3o2)n1 | 54.5 µM (active) | 61.1 µM (active) | inactive | 24.5 µM (active) | inactive | – | inactive | – | – | –
26 | Oc1ccccc1O | 17.4 µM (active) and 15.4 µM (active) | 43.8 µM (active) and 43.3 µM (active) | inactive | – | inactive | 27.6 µM (active) | – | – | – | –
27 | Cc1ccc(O)c(N)c1 | 30.7 µM (active) | 43.3 µM (active) | inactive | inactive | inactive | – | inactive | – | – | –
28 | CC(C)Cn1cnc2c(N)nc3ccccc3c21 | inactive | inactive | inactive | inactive | – | inactive | inactive | – | – | inactive
29 | Nc1ccc(C(=O)O)c(O)c1 | inactive | inactive | inactive | inactive | inactive | inactive | – | – | – | –
